The target of this assay is Nonstructural protein 3 (Zika virus) (UniProt A0A024AXB9).
The mark [1] stands for this setting: PRVABC59, Concentration 15.0 uM, Number of replicates 1.0.
[2] abbreviates: PRVABC59, Concentration 50.0 uM, Number of replicates 1.0.

Hit rate of the full screen: of about 2,700 compounds, about 160 (5.9%) showed an effect of 50% or more. The sample holds strong results, similar compounds and a random draw of the others, so the mix is not that of the screen.

Chain of Nonstructural protein 3 (Zika virus) (A0A024AXB9 as listed by the source): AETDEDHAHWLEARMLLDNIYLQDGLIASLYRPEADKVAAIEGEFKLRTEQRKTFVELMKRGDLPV

For orientation: inhibition means the relative decrease from the control value, in per cent. Consider `O=C(c1cc(Cl)ccc1NS(=O)(=O)c1ccc(Oc2ccccc2Cl)cc1)N1CCN(c2ccccc2O)CC1`, for which the inhibition under setting [1] was -1.02%. Consider `C[C@@H](c1ccccc1)N(Cc1ccncc1)C(=O)C1CCN(c2ccc(C=O)cc2)CC1`, for which, under setting [2], the inhibition was determined as 21.5%. Consider `O=C(c1cc(Cl)ccc1NS(=O)(=O)c1ccc(Oc2ccccc2Cl)cc1)N1CCN(CCc2ccncc2)CC1`, for which the inhibition under setting [1] is 6.55%. `O=C(Nc1cc(Cl)c(F)cc1F)c1cc(Cl)ccc1NS(=O)(=O)c1ccc(Oc2ccccc2Cl)cc1`: the inhibition under setting [1] came to 26.5%. On the same count and under the same terms, the figure for `O=C(Nc1ccc(Cl)c(Cl)c1)c1cc(Cl)ccc1NS(=O)(=O)c1ccc(Oc2ccccc2Cl)cc1` is 37.7%; for `O=C(Nc1ccc(Br)nc1)c1cc(Cl)ccc1NS(=O)(=O)c1ccc(Oc2ccccc2Cl)cc1` it is 35.2%; for `C[C@H](NC(=O)c1cc(Cl)ccc1NS(=O)(=O)c1ccc(Oc2ccccc2Cl)cc1)c1ccc(N2CCOCC2)cc1` it is 18.7%.

With `O=C(Nc1ccc(I)cc1F)c1cc(Cl)ccc1NS(=O)(=O)c1ccc(Oc2ccccc2Cl)cc1`, under setting [1], the inhibition worked out at 67.5%.

On to `O=C(Nc1ccc(N2CCOCC2=O)cc1)c1cc(Cl)ccc1NS(=O)(=O)c1ccc(Oc2ccccc2Cl)cc1`, for which, under setting [1], the inhibition was determined as 48.5%.

As for `Cc1cc(I)ccc1NC(=O)c1cc(Cl)ccc1NS(=O)(=O)c1ccc(Oc2ccccc2Cl)cc1`, the inhibition under setting [1] stood at 20.7%.

With `O=C(c1cc(Cl)ccc1NS(=O)(=O)c1ccc(Oc2ccccc2Cl)cc1)N1CCN(CCc2ccccc2)CC1`, under setting [1], the inhibition is 53.5%.

Turning to `O=C(Nc1cccc(N2CCOCC2)c1)c1cc(Cl)ccc1NS(=O)(=O)c1ccc(Oc2ccccc2Cl)cc1`, the inhibition under setting [1] was 66.3%.

For the compound `O=C(c1cc(Cl)ccc1NS(=O)(=O)c1ccc(Oc2ccccc2Cl)cc1)N1CCCN(CCCc2ccccc2)CC1`, the inhibition under setting [1] was 11.4%. With `O=C(Nc1ccc2scnc2c1)c1cc(Cl)ccc1NS(=O)(=O)c1ccc(Oc2ccccc2Cl)cc1`, the inhibition under setting [1] worked out at 71.2%. On the same count and under the same terms, the figure for `O=C(c1cc(Cl)ccc1NS(=O)(=O)c1ccc(Oc2ccccc2Cl)cc1)N1CCC(N2CCCC2=O)CC1` is -2.59%. On to `Cn1ccc(CN2CC[C@H](c3c[nH]c4ccccc34)C2)cc1=O`, for which the inhibition reads like this: (PRVABC59, Concentration 49.5 uM, Number of replicates 2.0, Standard deviation 0.9869168424646743 %) 2.74%; (PRVABC59, Concentration 99.01 uM, Number of replicates 2.0, Standard deviation 1.3893738957347146 %) 5.37%; (PRVABC59, Concentration 198.0 uM, Number of replicates 2.0, Standard deviation 1.456023236095902 %) 9.72%.

For the compound `O=C(c1cc(Cl)ccc1NS(=O)(=O)c1ccc(Oc2ccccc2Cl)cc1)N1CCN(Cc2cc(F)ccc2F)CC1`, the inhibition under setting [1] was 17.7%. Regarding `COc1cc(CNC(=O)c2cc(Cl)ccc2NS(=O)(=O)c2ccc(Oc3ccccc3Cl)cc2)cc(OC)c1OC`, the inhibition under setting [1] is 19.3%. With `O=Cc1ccc(N2CCC(C(=O)Nc3cccc(Br)c3)CC2)cc1`, the inhibition under setting [2] is 23.9%.

As to `O=C(NCc1noc(-c2cccs2)n1)c1cc(Cl)ccc1NS(=O)(=O)c1ccc(Oc2ccccc2Cl)cc1`, the inhibition under setting [1] was 51.9%. Consider `O=C(Nc1cc(Cl)c(O)c(Cl)c1)c1cc(Cl)ccc1NS(=O)(=O)c1ccc(Oc2ccccc2Cl)cc1`, for which the inhibition under setting [1] turned out to be 84.9%. On the same count and under the same terms, the result for `O=C(Nc1cc(Cl)c(F)c(Cl)c1)c1cc(Cl)ccc1NS(=O)(=O)c1ccc(Oc2ccccc2Cl)cc1` reads 24.3%. On the same count and under the same terms, the result for `O=C(Nc1ccccc1-c1ccccc1)c1cc(Cl)ccc1NS(=O)(=O)c1ccc(Oc2ccccc2Cl)cc1` reads 36.2%; that for `O=C(Nc1ccc(-c2ccccc2)cc1)c1cc(Cl)ccc1NS(=O)(=O)c1ccc(Oc2ccccc2Cl)cc1`, 26.5%; that for `O=C(Nc1cccnc1Br)c1cc(Cl)ccc1NS(=O)(=O)c1ccc(Oc2ccccc2Cl)cc1`, 23%. Still for that read-out and setting: the figure for `O=C(NCc1ccc(-c2cccs2)cc1)c1cc(Cl)ccc1NS(=O)(=O)c1ccc(Oc2ccccc2Cl)cc1` is 28.5%; for `O=C(Nc1cc(F)c(Br)c(F)c1)c1cc(Cl)ccc1NS(=O)(=O)c1ccc(Oc2ccccc2Cl)cc1` it is 23.4%. For the compound `O=C(NCc1noc(-c2ccco2)n1)c1cc(Cl)ccc1NS(=O)(=O)c1ccc(Oc2ccccc2Cl)cc1`, the inhibition under setting [1] is 48.1%. Same read-out and setting: the figure for `O=C(Nc1ccccc1I)c1cc(Cl)ccc1NS(=O)(=O)c1ccc(Oc2ccccc2Cl)cc1` is 26.7%; for `O=C(Nc1ccc(-c2ccccn2)cc1)c1cc(Cl)ccc1NS(=O)(=O)c1ccc(Oc2ccccc2Cl)cc1` it is 58.7%; for `O=C(Nc1ccccc1Oc1ccccc1)c1cc(Cl)ccc1NS(=O)(=O)c1ccc(Oc2ccccc2Cl)cc1` it is 54.2%. Turning to `O=C(NCCNC(=O)c1cc(Cl)ccc1NS(=O)(=O)c1ccc(Oc2ccccc2Cl)cc1)c1ccccc1Cl`, the inhibition under setting [1] amounted to 25%. Take `NC(=O)[C@H](Cc1ccc(O)cc1)NC(=O)C1CCN(c2ccc(C=O)cc2)CC1`: the inhibition under setting [2] came to 27%. Regarding `O=C(c1cc(Cl)ccc1NS(=O)(=O)c1ccc(Oc2ccccc2Cl)cc1)N1CCC(n2c(=O)[nH]c3ccccc32)CC1`, the inhibition under setting [1] was found to be 15.6%. In the case of `CC(C)(CO)NC(=O)c1cc(Cl)cc(NC(=O)Cc2cccc(N3CCOCC3)c2)c1`, the inhibition is -2.52% (PRVABC59, Concentration 49.5 uM, Number of replicates 2.0, Standard deviation 3.0522593855592395 %); -0.793% (PRVABC59, Concentration 99.01 uM, Number of replicates 2.0, Standard deviation 3.368926317951112 %); 0.389% (PRVABC59, Concentration 198.0 uM, Number of replicates 2.0, Standard deviation 2.506775358140388 %). With `O=C(c1cc(Cl)ccc1NS(=O)(=O)c1ccc(Oc2ccccc2Cl)cc1)N1CCC[C@H](C(F)(F)F)C1`, the inhibition under setting [1] was 20.5%.

As for `CN(Cc1cccc2ccccc12)C(=O)c1cc(Cl)ccc1NS(=O)(=O)c1ccc(Oc2ccccc2Cl)cc1`, the inhibition under setting [1] worked out at 19.1%. As to `O=C(NCCc1c[nH]cn1)[C@@]1(c2ccc(F)cc2)CCCNC1`, the inhibition (PRVABC59, Concentration 50.0 uM, Number of replicates 2.0, Standard deviation 1.8533531884648646 %) came out at 1.12%; the inhibition (PRVABC59, Concentration 100.0 uM, Number of replicates 2.0, Standard deviation 1.243259032729753 %) was 2.94%; the inhibition (PRVABC59, Concentration 200.0 uM, Number of replicates 2.0, Standard deviation 0.45116199355607794 %) came to 1.26%. Turning to `Cc1cc(NC(=O)c2cc(Cl)ccc2NS(=O)(=O)c2ccc(Oc3ccccc3Cl)cc2)cc(C)c1Br`, the inhibition under setting [1] stood at 27.6%.

As to `O=C(NCc1ccc2c(c1)OCCO2)c1cc(Cl)ccc1NS(=O)(=O)c1ccc(Oc2ccccc2Cl)cc1`, under setting [1], the inhibition was 24.8%. As to `O=C(Nc1cccc(I)c1)c1cc(Cl)ccc1NS(=O)(=O)c1ccc(Oc2ccccc2Cl)cc1`, under setting [1], the inhibition is 48.1%. Same read-out and setting: the result for `O=C(Nc1ccc(I)cc1)c1cc(Cl)ccc1NS(=O)(=O)c1ccc(Oc2ccccc2Cl)cc1` reads 58.1%; that for `O=C(Nc1ccc2c(c1)OC(F)(F)O2)c1cc(Cl)ccc1NS(=O)(=O)c1ccc(Oc2ccccc2Cl)cc1`, 50%; that for `O=C(CNC(=O)c1cc(Cl)ccc1NS(=O)(=O)c1ccc(Oc2ccccc2Cl)cc1)c1ccc([N+](=O)[O-])cc1`, 33%. Still for that read-out and setting: the result for `O=C(Nc1cccc(Br)c1)c1cc(Cl)ccc1NS(=O)(=O)c1ccc(Oc2ccccc2Cl)cc1` reads 43.8%; that for `Cc1cc(Br)cc(NC(=O)c2cc(Cl)ccc2NS(=O)(=O)c2ccc(Oc3ccccc3Cl)cc2)c1`, 53.6%; that for `O=C(CNC(=O)c1cc(Cl)ccc1NS(=O)(=O)c1ccc(Oc2ccccc2Cl)cc1)c1ccccc1F`, 40.7%. Same read-out and setting: the result for `O=C(Nc1ccc2c(c1)OCCO2)c1cc(Cl)ccc1NS(=O)(=O)c1ccc(Oc2ccccc2Cl)cc1` reads 63.8%; that for `O=C(CNC(=O)c1cc(Cl)ccc1NS(=O)(=O)c1ccc(Oc2ccccc2Cl)cc1)c1ccc(O)cc1`, 52.2%.

For `O=C(Nc1ccc(I)c(F)c1)c1cc(Cl)ccc1NS(=O)(=O)c1ccc(Oc2ccccc2Cl)cc1`, the inhibition under setting [1] worked out at 37.6%.

For the origin of these results see ChEMBL document CHEMBL5606458, “ASAP - ZIKV NS2B-NS3 protease fluorescence single point” (2024).
